This note sets out measurements from PubChem BioAssay (NCATS).

Results filed as inconclusive are left out. Calls of active or inactive are those of the source. Calls come from the whole dose curve; as a rule, active = well fitted inhibition curve with a large enough effect in the repeat runs; inconclusive = weak or mixed curves; inactive = no such curve, though single readings can be large or run the other way.
Potency is the fitted concentration of half-maximal effect.

Sequence of Cytochrome P450 2C9 (Homo sapiens) (P11712 whole entry, looked up): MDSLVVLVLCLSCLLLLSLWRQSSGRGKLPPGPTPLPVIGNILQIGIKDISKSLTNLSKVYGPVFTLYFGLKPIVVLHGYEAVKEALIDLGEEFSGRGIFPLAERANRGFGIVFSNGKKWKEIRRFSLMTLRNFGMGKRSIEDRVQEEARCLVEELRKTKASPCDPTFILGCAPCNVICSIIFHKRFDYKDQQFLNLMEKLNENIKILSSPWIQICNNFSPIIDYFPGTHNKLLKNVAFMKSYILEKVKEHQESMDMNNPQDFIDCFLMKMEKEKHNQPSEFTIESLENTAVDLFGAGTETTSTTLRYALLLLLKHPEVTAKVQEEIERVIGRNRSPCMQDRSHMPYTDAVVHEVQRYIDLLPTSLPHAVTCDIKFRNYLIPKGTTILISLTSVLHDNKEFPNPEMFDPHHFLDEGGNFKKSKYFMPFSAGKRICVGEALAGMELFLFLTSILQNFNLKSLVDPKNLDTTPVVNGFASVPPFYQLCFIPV

For the test, the target named is Cytochrome P450 2C9 (Homo sapiens) (UniProt P11712). The experiment in a line: Cytochrome P450 family 2 subfamily C member 9 (CYP2C9) small molecule antagonists: luciferase biochemical (cell-free) qHTS assay (AID 1645842). Note: nearly all actives have a fitted effect of over 55% in size. To be noted: P450-Glo CYP2C9 enzyme assay, luciferin luminescence; series mostly up to 57.4 µM. The method, boiled down:
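Luminescence, after 20 min with luciferin detection reagent, reflected CYP2C9 turnover during a 1 h NADPH-driven reaction at 37C. Enzyme-substrate mix contained 0.4% bovine serum albumin and was preincubated with compound 10 min at room temperature.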
As to `CC(C)(C)c1ccc(S(=O)(=O)c2cnc(SCC(=O)Nc3ccc(F)c(Cl)c3)[nH]c2=O)cc1`, the Potency is 0.536 µM (active).
For `COC(=O)c1c(-c2ccc(Cl)cc2)noc1N1CCN(c2ccccc2OC)CC1`, the Potency result is “inactive”.
For `CC(NC(=O)C(=O)Nc1c2c(nn1-c1ccccc1)CSC2)c1ccccc1` (centres undefined) the value was 3.38 µM (active); for `CCC(Sc1nc2ccccc2c2nc(CCn3cncc3C)nn12)C(=O)Nc1cccc(OC)c1` (centres undefined), 1.9 µM (active); for `COc1ccc(CCNc2nc(SCc3ccccc3Cl)nc3ccccc23)cc1OC`, 0.19 µM (active).
The result for `CCOC(=O)c1nnc(NC(=O)C2=C(C)NC(Nc3nc4ccccc4o3)=NC2c2ccccc2Cl)s1` (centres undefined) reads 16.9 µM (active); that for `Cc1ccc(S(=O)(=O)N[C@@H]2CCCC[C@H]2O)cc1`, “inactive”.
Regarding `COc1ccc(NC(=O)CSc2nc(-c3cccs3)cc(C(F)(F)F)n2)cc1OC`, the Potency entry was “inactive”.
For `COc1ccc(NC(=O)c2cnc[nH]2)cc1S(=O)(=O)Nc1ccc(Br)cc1` the value was 10.7 µM (active); for `CCc1nnc(NC(=O)CSc2nc3c([nH]c4ccccc43)c(=O)n2-c2ccc(OC)cc2)s1`, 4.25 µM (active); for `CCOc1ccc2nc(N3CCC(C(=O)Nc4ccccc4CC)CC3)sc2c1`, 6.01 µM (active).
For `Cc1ccnc(NC(c2ccccc2F)c2ccc3cccnc3c2O)c1` (centres undefined) the value was 23.9 µM (active).
For `COc1cc(C(=O)NC(c2ccc(Cl)cc2)c2cc(Cl)c3cccnc3c2O)cc(OC)c1OC` (centres undefined) the value was 10.7 µM (active); for `Nc1nc(N)c(S(=O)(=O)c2ccccc2)c(Nc2ccc(Br)cc2)n1`, 4.77 µM (active).
